Laboratory results reported in PubChem BioAssay (NCI).
Compounds without any hit were thinned out: in the full panel of roughly 79,000, 15% have a hit. The source made the active and inactive calls. Cut-off read from the data, not from the text of the source: active = growth inhibition above about 70%; inactive = the rest.

Experiment: NCI Yeast Anticancer Drug Screen. Data for the wt1 strain (AID 149);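 note: 0% = growth of vehicle-treated wt1 cultures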
Settings: S. cerevisiae wt1 strain (SPY 50644) growth inhibition, active compounds read high
Protocol: Growth inhibition of yeast strains with defined genetic alterations is measured as a screen for potential anti-cancer activity. Selected strains with alterations in DNA damage repair or cell cycle control were exposed to compounds and growth inhibition was measured relative to vehicle treated controls. The strain used in this assay is wt1

Measured: growth inhibition

CCCCCCCCCC(=O)N(CCC)CCC
inactive: at 1.2 µM -10% | at 3.7 µM -10% | at 11.0 µM -17%
active: at 33.0 µM 79% | at 100.0 µM 98%

CC(C)C(=O)CC(Sc1ccc(N)cc1)c1ccccc1 (stereo not given)
inactive: at 1.2 µM -4% | at 3.7 µM -4% | at 11.0 µM -1% | at 33.0 µM 10% | at 100.0 µM 18%

COc1cccc(/C=C2\S/C(=N/Nc3nc(-c4ccc([N+](=O)[O-])cc4)cs3)NC2=O)c1O
inactive: at 1.2 µM -78% | at 3.7 µM 7% | at 11.0 µM 22% | at 33.0 µM 42% | at 100.0 µM 57%

O=[N+]([O-])c1cc[n+]([O-])c(Cl)c1
inactive: at 1.2 µM -17% | at 3.7 µM -26% | at 11.0 µM -19%
active: at 33.0 µM 100% | at 100.0 µM 99%

O=[N+]([O-])c1cn[n+]([O-])c2ccccc12
inactive: at 1.2 µM 0% | at 3.7 µM 16% | at 11.0 µM 34%
active: at 33.0 µM 93% | at 100.0 µM 99%

O=C1C(=O)c2cccc([N+](=O)[O-])c2-c2ccccc21
active: at 33.0 µM 100% | at 100.0 µM 98%
inactive: at 1.2 µM 2% | at 3.7 µM 20% | at 11.0 µM 18%

C[C@H](CCC1=NC(C)(C)CO1)C1CCC2[C@@H]3C(O)C[C@@H]4CC(O)CC[C@]4(C)C3CC[C@@]21C (stereo not given in full)
inactive: at 1.2 µM -3% | at 3.7 µM -5% | at 11.0 µM -11% | at 33.0 µM 37%
active: at 100.0 µM 99%

O=S(=O)(c1ccccc1)N1CN2CN(C1)CN(S(=O)(=O)c1ccccc1)C2
inactive: at 1.2 µM -3% | at 3.7 µM 14% | at 11.0 µM 17% | at 33.0 µM 11% | at 100.0 µM 16%
